Bioassay records as filed in PubChem.
AMA1 RON2 block – inhibitors of Plasmodium falciparum AMA1-RON2 interaction; AID 720542; 360,000 compounds, 0.2% hits; AlphaScreen AMA1-biotinylated RON2 peptide binding; Potency, µM (doses to about 58.2 µM), inactives show top-dose activity change, negative = inhibition, usual class: inhibitors;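 note: 0% = vehicle wells and -100% = peptide control; nearly all actives have a fitted effect of over 45% in size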
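AMA1 (3D7) with his tag at 25 nM final met compounds first, then biotinylated RON2 peptide at 25 nM; detection used donor plus acceptor beads, 10 µg/mL apiece, read by AlphaScreen after 30 min at room temperature.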
VACV mCherry inh – inhibitors of vaccinia virus infection (mCherry reporter signal); Vaccinia virus mCherry reporter infection, fluorescence; Potency, µM (highest dose often 36.5 µM), for the others: top-dose activity change, negative = inhibition, actives largely listed as inhibitors; 310,000 compounds, 0.63% hits; AID 720579; calls by dose curve; tested in A549 cells; note: % is set by controls: 0 for no effect and ±100 for the full control effect; nearly all actives have a fitted effect of over 35% in size
AmpC inh detg – AmpC beta-lactamase inhibition with detergent present | P00811 | AmpC hydrolysis of nitrocefin, absorbance 480 nm, 0.01% Triton | 370,000 compounds, 0.041% hits | Potency, µM (series often up to 114 µM), inactives show at the top dose activity change, negative = inhibition, usual class: inhibitors;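 note: 0% = no-compound wells and -100% = no-enzyme wells; nearly all actives have a fitted effect of over 25% in size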
Target sequence (P00811 whole entry, looked up): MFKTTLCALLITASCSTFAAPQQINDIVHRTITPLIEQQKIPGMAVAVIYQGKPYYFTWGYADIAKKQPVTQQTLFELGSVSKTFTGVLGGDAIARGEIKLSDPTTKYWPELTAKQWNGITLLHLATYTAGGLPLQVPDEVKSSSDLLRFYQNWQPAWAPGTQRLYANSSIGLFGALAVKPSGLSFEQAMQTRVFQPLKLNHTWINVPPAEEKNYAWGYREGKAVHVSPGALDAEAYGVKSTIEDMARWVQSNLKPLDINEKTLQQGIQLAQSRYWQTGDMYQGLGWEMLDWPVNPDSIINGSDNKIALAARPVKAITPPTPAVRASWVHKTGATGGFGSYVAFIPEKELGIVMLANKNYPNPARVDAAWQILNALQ
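AmpC (5.3 nM in the dispensed reagent) in 20 mM phosphate pH 7.0 with 0.01% (detergent screen) or 0.0001% Triton X-100 was preincubated with compounds for 15 min at room temperature. Nitrocefin was then added from an 800 uM solution, and hydrolysis was followed at 480 nm.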
AmpC inh no detg – blocks E. coli AmpC beta-lactamase in detergent-free assay; P00811; AmpC nitrocefin hydrolysis, absorbance 480 nm, 0.0001% Triton; Potency, µM (series often up to 57.1 µM), inactives show at the highest dose activity change, negative = inhibition, hits mostly inhibitors; 330,000 compounds, 0.52% hits; AID 485341;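 note: plate controls were no compound for no effect and no enzyme for full effect; nearly all actives have a fitted effect of over 20% in size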
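20 mM phosphate pH 7.0 + 0.01% (detergent screen) or 0.0001% Triton X-100; 5.3 nM AmpC reagent; cpd preinc 15 min RT; nitrocefin (800 uM stock) to start; A480 q20 s × 4 min; Activity was normalised to no-enzyme and no-compound control wells.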
VACV Venus inh – inhibitors of vaccinia virus (Venus reporter); Vaccinia virus Venus reporter expression, fluorescence; Potency, µM (doses to about 36.5 µM), for the others: at the highest dose activity change, negative = inhibition, most hits filed as inhibitors; 330,000 compounds, 0.46% hits; AID 720580; calls by dose curve; tested in A549 cells; note: % is set by controls: 0 for no effect and ±100 for the full control effect; nearly all actives have a fitted effect of over 30% in size
SARS PLP yeast – inhibitors of SARS-CoV papain-like protease in yeast. S. cerevisiae expressing SARS-CoV PLpro, growth rescue. AID 485353. Potency, µM (top dose mostly 32.9 µM), inactives show top-dose activity, positive = growth rescue, hits mostly activators. 330,000 compounds, 0.19% hits; calls by dose curve; note: 0% is about no effect; nearly all actives have a fitted effect of over 55% in size
* marks the source's active call; other numbers are inactive results; i = inactive; u = inconclusive; x = no result shown; ! = repeats disagree; [ ] = dose if it differs, or a comment. In the library only some 1.3% were active in any assay of this set; here they are far more common. Unless noted, calls come from the whole dose curve; as a rule, active = well fitted curve in the direction sought with a large enough effect; inconclusive = small, poorly fitted or top-dose-only effect, or another doubt; inactive = no such curve, though single readings can be large; an effect the other way counts as inactive or inconclusive. Potency is the fitted concentration of half-maximal effect.

SMILES | AMA1 RON2 block | VACV mCherry inh | AmpC inh detg | AmpC inh no detg | VACV Venus inh | SARS PLP yeast
Cc1nc(C)n(CC(=O)NCC2Cc3cc(-c4cccc(OC(F)(F)F)c4)ccc3O2)n1 (stereo not given) | x | -2% | x | x | -6% | x
O=S(=O)(/C(=C/c1ccc(C(F)(F)F)cc1)c1nc2ccccc2[nH]1)c1ccccc1 | -14% | 10µM* | -9% | -48% | 10µM* | -27%
Nc1ccc(N=Nc2ccc(N)cc2)cc1 | -10% | x | 3% | -23% | x | -2%
CCc1nnc(N/N=C/c2cccs2)n1N | 37% | 22µM* | -7% | -30% | u | -2%
Cc1ccc2nc(-c3ccccc3)cn2c1 | 9% | i | 4% | -14% | 0% | -23%
CCc1ccc(S(=O)(=O)/N=C2\C=C(Nc3ccc(O)cc3)C(=O)c3ccccc32)cc1 | 25µM* | u | -14% | -35% | 4µM* | -15%
COCCCNC(=O)c1cnn(-c2ncc3c(n2)-c2ccccc2CCC3)c1C | x | -10% | x | x | -11% | x
O=[N+]([O-])c1ccc(NC(=S)NCCc2ccc(Cl)cc2)cc1 | 3% | u | 0% | 0.14µM* | 11µM* | -30%
Cc1cc(NC(=O)CSc2cn(CCNC(=O)c3ccc(Cl)cc3)c3ccccc23)no1 | -5% | -29% | 3% | 10µM* | -20% | u
CC(C)c1c(C(=O)NCc2cccnc2)cnn1-c1nccc(-c2cccs2)n1 | x | -4% | x | x | -4% | x
Cc1ccc(C)c(S(=O)(=O)Nc2ccccc2C(=O)Nc2ccc(S(=O)(=O)Nc3ncccn3)cc2)c1 | 3% | -15% | -11% | 16µM* | -1% | -8%
O=[N+]([O-])c1c(Nc2ccccc2O)cc(Cl)c2nonc12 | -2% | -24% | -17% | 32µM* | u | -16%
Cc1ccc(-c2cc(=O)c3cc(C)ccc3[nH]2)cc1 | -5% | 0% | u | -32% | u | 4%
CC(C)(C)C(=O)NC(NC(=S)Nc1sc2c(c1C#N)CCCC2)C(Cl)(Cl)Cl (stereo not given) | 7% | x | -7% | 1.1µM* | x | 0%
O=C(Nc1ccc(S(=O)(=O)Nc2ncccn2)cc1)C(F)(F)F | -6% | -14% | -6% | -16% | -16% | 5µM*
CC(C)CN(C(=O)COC(=O)c1ccc(Br)cc1)c1c(N)n(Cc2ccccc2)c(=O)[nH]c1=O | 0% | u | u | -18% | 13µM* | 1%
CN(Cc1ccccc1)c1cc2c(c3c1ccn3C)C1CCC2C1 (stereo not given) | 16µM* | i | x | x | -2% | x
O=C(NCC1CCC2(CCN(Cc3cccc4ncccc34)CC2)O1)c1ccccc1 (stereo not given) | x | -3% | x | x | -7% | x
Cc1ccccc1-c1cc2c(c3c1ccn3C)C1CCC2C1 (stereo not given) | u | i | x | x | -9% | x
Oc1[nH]c2ccc(Br)cc2c1N=NC(=S)Nc1ccc(F)cc1 | 64% | u | 2% | -49% | -15% | -1%
CCC(CC)C(=O)Nc1cccc(C(=O)Nc2ccc(S(=O)(=O)Nc3ccc(C)cc3)cc2)c1 | 25% | x | -3% | -31% | x | 7%
O=C(O)c1nc(NCCc2ccccc2)ncc1Cl | u | -7% | -13% | -18% | -6% | -1%
Cc1ccccc1N1CCN(CCC(=O)Nc2ccc(F)cc2)CC1 | 3% | x | -19% | 257% | x | -9%
COc1cc(NC(=O)C2CCC(CNc3c(N4CCCCC4)c(=O)c3=O)CC2)cc(OC)c1 (stereo not given) | -3% | -12% | u | 50µM* | -17% | 1%
CC(C)(C)C(=O)Nc1sc2c(c1C#N)CCC2 | -8% | -8% | 1% | -12% | 2% | -3%
SMILES | AMA1 RON2 block | VACV mCherry inh | AmpC inh detg | AmpC inh no detg | VACV Venus inh | SARS PLP yeast
Nc1ccc(N=Nc2ccccc2)c2cccnc12 | 20µM* | x | -4% | 7% | x | -4%
CN(c1cc2c(c3c1ccn3C)C1CCC2C1)C1CCCCC1 (stereo not given) | 16µM* | 9% | x | x | -2% | x
Cn1c(=O)c(=O)n(C)c2cc(N3CCOCC3)c(NS(=O)(=O)c3ccc(F)c(Cl)c3)cc21 | -10% | 11µM* | -11% | -15% | u | -1%
CCn1nc(C)c(CN2Cc3ccccc3OC(c3ccccc3OC)C2)c1C (stereo not given) | x | -13% | x | x | -5% | x
CNNC(=S)Nc1ccc(Cl)cc1 | 15% | -17% | 6% | -11% | 9% | -2%
CC(CCc1ccccc1)NC(=O)C(Cc1ccccc1)NS(=O)(=O)c1cccs1 (stereo not given) | -5% | -5% | 3% | -21% | -23% | 8%
NS(=O)(=O)c1ccc(N2N=C(c3ccccc3)CC2c2cccc(F)c2)cc1 (stereo not given) | 102% | -17% | u | -26% | -29% | -18%
COC(=O)[C@@H]1CCCN1C(=O)c1c(OC)cc(=O)n2c1CCN(Cc1ccc3c(c1)OCCO3)CC2 | x | -7% | x | x | -9% | x
CCOc1cc2nc(-c3ccc(OC)c(OC)c3)nc(N3CCOCC3)c2cc1OC | -15% | 11µM* | 2% | 20% | u | 8%
COc1ccccc1N(C)c1cc2c(c3c1ccn3C)C1CCC2C1 (stereo not given) | 13µM* | 64% | x | x | 6% | x
NS(=O)(=O)c1ccc(N2N=C(c3ccc(Br)cc3)CC2c2ccc(F)cc2)cc1 (stereo not given) | 46% | 16µM* | 0% | 5.6µM* | 11µM* | -18%
Cc1cc(C)n(Cc2ccc(Cl)cc2Cl)c(=O)c1S(=O)(=O)c1ccccc1 | 11% | x | 4% | 0.16µM* | -2% | 3%
COc1ccc(NC(=O)c2cc(-c3cc(C)cc(C)c3O)n[nH]2)cc1Cl | 54% | x | -1% | 11µM* | x | -12%
O=C(O)CCNc1ccc(NCCC(=O)O)c2c1C(=O)c1ccccc1C2=O | 16µM* | -9% | -13% | -33% | 20% | -5%
Oc1ccc(NC(=S)N=Nc2c(O)[nH]c3ccc(Br)cc23)cc1 | 39% | u | 2% | 18µM* | -16% | 1%
CC(C)N=c1scc(-c2ccco2)n1/N=C/c1ccc(O)c(O)c1 | -27% | x | 5% | -47% | x | -31%
C=CC(=O)N1C/C(=C/c2ccc(F)cc2)C(=O)/C(=C\c2ccc(F)cc2)C1 | 1% | u | x | x | 7.9µM* | x
O=C(NCC1(N2CCOCC2)CCCCCC1)c1cnn(-c2nccc(-c3ccco3)n2)c1C1CC1 | x | -8% | x | x | -2% | x
COc1ccc2nc(NC(=O)CSCc3c(C)noc3C)sc2c1 | -4% | -22% | u | 25µM* | -22% | -5%
N#Cc1ccc(Nc2nc(-c3ccc(O)cc3O)cs2)cc1C(F)(F)F | -3% | u | 12% | -17% | 11µM* | 0%
Cc1ncc2c(c1CNC(=O)c1ccc3c(c1)OCO3)CCN(C(=O)C1Cc3ccccc3O1)C2 (stereo not given) | x | -2% | x | x | 13% | x
CCCCCCCCCCCCCCCC[n+]1ccc(/C=C/c2c[nH]c3ccccc23)c2ccccc21 | x | i | x | x | i | x
